# According to PubChem BioAssay (NCATS):
# Values joined by “and” are separate entries in the source; they are usually repeats but may differ in a detail not shown here. Identical values can stand only once. Inconclusive results are not listed. A call without a number means that no potency is given here. More than one record can exist for a structure, and the calls need not agree. Active and inactive are the calls of the source. Unless noted, the call rests on the fitted dose curve; in most records, active means well fitted curve in the direction sought with a large enough effect; inconclusive means small, poorly fitted or top-dose-only effect, or another doubt; inactive means no such curve, though single readings can be large; an effect the other way counts as inactive or inconclusive.
# Tests used:
# [1] = molecular target: Glutaminase kidney isoform, mitochondrial (Homo sapiens) (UniProt O94925); test: qHTS for Inhibitors of Glutaminase (GLS): LOPAC Validation (AID 624146); further: nearly all actives have a fitted effect of over 60% in size; further: potency means the concentration at half of the fitted maximal effect
# Method in brief: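 Read-out is an Amplex red fluorescence increase coupled through glutamate oxidase and HRP, measured before and after 30 min room-temperature incubation. hKGA is in 45 mM KH2PO4 (pH 8.2) with 0.02% Tween-20; glutamine added as 1mM solution.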
# [2] = qHTS of Trypanosoma Brucei Inhibitors: LOPAC Validation (AID 624147)
# Method in brief: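 ADP (130 uM final) triggers the TbPYK reaction after compound addition; incubation is 45 min at room temperature. Kinase-Glo Plus is then added and luminescence imaged. Normalized data are fitted to concentration-effect curves.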
# [3] = molecular target: Glucagon-like peptide 1 receptor (Homo sapiens) (UniProt P43220); test: qHTS of GLP-1 Receptor Agonists: LOPAC Validation (AID 624148);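 further: luminescence from a luciferase reporter switched on by cAMP; higher luminescence signal means agonism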
# Method in brief: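 Agonism scored as increased luciferase luminescence driven by cAMP in HEK293 clones carrying GLP-1R. Cells settled 12 hours, received compound for 4-6 hr at 37 deg C, 5% CO2, and were read after 12 min detection reagent at RT.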
# [4] = qHTS of Nrf2 Activators: LOPAC Validation (AID 624149)
# Method in brief: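 AREc32 cells carrying an ARE-driven firefly luciferase were grown overnight in OPTI-MEM with 5% FBS, then exposed to compounds for 24 hr at 37 deg C. Luciferase signal was read after 30 min with Steady-Glo at RT.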
# [5] = HTS Assay for Allosteric Antagonists of the Human D2 Dopamine Receptor: Hit Validation in HTRF (AID 624455);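 further: stable D1 dopamine receptor cell line scored for blocking the D1 response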
# Method in brief: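 Hits were examined in an HTRF assay using cells stably expressing the D1 dopamine receptor, scoring inhibition of the D1-mediated response. The preceding primary screen tracked calcium flux after an EC80 dopamine addition in force-coupled, inducible Hek293 Trex D2 cells.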
# [6] = qHTS assay for small molecule agonists of the antioxidant response element (ARE) signaling pathway (AID 651741; active means well fitted activation curve with a large enough effect in the signal ratio; the % refers to the signal ratio; further: potency means the concentration at half of the fitted maximal effect)
# Method in brief: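 Seeding 2,000 ARE-bla HepG2 cells per well preceded a 5 h incubation at 37 C/5% CO2 and a 16 h compound exposure at 37 C. Beta-lactamase reporter activity was then quantified by fluorescence after 2 h with LiveBLAzer B/G FRET substrate.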
# [7] = qHTS assay for small molecule activators of the p53 signaling pathway (AID 651743; active means well fitted activation curve with a large enough effect in the signal ratio, not every such curve was filed as active; the % refers to the signal ratio); settings: HCT-116 p53RE-bla, beta-lactamase FRET ratio, 16 h; stronger effect = higher value
# Method in brief: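 Screen for p53 pathway agonists uses stably transfected p53RE-bla HCT-116 cells, 4,000 per well, treated 16 h at 37 C with compounds in DMSO.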
# [8] = qHTS assay for environmental chemicals that activate the Aryl hydrocarbon Receptor (AhR) signaling pathway (AID 651777); settings: 1A2-DRE human hepatoma cells, luciferase, 24 h; stronger effect = higher value; further: nearly all actives have a fitted effect of over 15% in size
# Method in brief: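 Measured luciferase activity, read 30 min after One-Glo addition at room temperature, from human hepatoma cells bearing a dioxin response element–CYP1A2 promoter reporter and exposed to compound for 24 hr at 37 C.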
# [9] = qHTS assay for small molecule activators of the nuclear factor-kappa B (NF-kB) signaling pathway (AID 651749; active means well fitted activation curve with a large enough effect in the signal ratio; the % refers to the signal ratio); settings: NF-kB-bla ME-180 cells, beta-lactamase FRET ratio, 16 h; activation: stronger effect = higher value
# Method in brief: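 Stably transfected ME-180 line; NF-kB response element upstream of beta-lactamase. Treatment: compound or DMSO, 16 hr. Detection: fluorescent FRET substrate.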
# [10] = molecular target: Tumor necrosis factor (Homo sapiens) (UniProt P01375); test: qHTS assay to identify small molecules that stimulate Tumor Necrosis Factor-alpha (TNF-alpha) secretion (AID 651757; active means well fitted curve in the direction sought with a large enough effect in the signal ratio; the % refers to the signal ratio)
# Method in brief: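 THP-1 cells were exposed to compounds for 17 hrs at 37 C, after which secreted TNF-alpha was measured by homogeneous HTRF (TR-FRET) using cryptate- and XL665-labeled anti-TNF-alpha antibodies, read after 3 hr at room temperature.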
# [11] = qHTS assay for small molecule disruptors of the mitochondrial membrane potential - 1 hr assay (AID 651754; calls by dose curve; further: nearly all actives have a fitted effect of over 35% in size; further: potency means the concentration at half of the fitted maximal effect)
# Method in brief: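 HepG2 cells, attached overnight at 37C, were exposed to compound or DMSO vehicle for 1 hr at 37C, 5% CO2, then stained with Mito-MPS dye for 30 min. Red aggregate versus green monomer fluorescence reports membrane potential.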
# [12] = qHTS assay for small molecule disruptors of the mitochondrial membrane potential - 5 hr assay (AID 651755; calls by dose curve; further: nearly all actives have a fitted effect of over 40% in size; further: potency means the concentration at half of the fitted maximal effect)
# Method in brief: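 HepG2, 2,000 cells/well, overnight attach; cpd or DMSO 5 hr, 37C/5% CO2; Mito-MPS 30 min 37C; fluor 490/535 + 540/590 nm.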
# [13] = Cell Proliferation Assay against the TMD8 Cell Line (AID 651645); settings: TMD8 DLBCL cell line proliferation/viability; at 46.1 µM (top of the series) unless noted;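 further: cells exposed to compound for 48 h before reading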
# Method in brief: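 Luminescent ATP read-out (CellTiter-Glo, 15 min RT) after 48 h compound exposure of log-growing TMD8 cells at 37C; percent activity scaled between DMSO as 100% and 9.2 uM bortezomib final as 0%.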
# [14] = Cell Proliferation Assay against the HBL1 Cell Line (AID 651646); settings: HBL1 DLBCL cells; at 46.1 µM (top of the series) unless noted;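 further: cells exposed to compound for 48 h before reading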
# Method in brief: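 Luminescent ATP read-out (CellTiter-Glo) after 48 h compound exposure of HBL1 cells at 37 °C; percent activity was scaled between DMSO as 100% and 9.2 uM bortezomib (final) as 0%.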
# [15] = Cell Proliferation Assay against the TMD8 Cell Line (Caspase readout at 16 hrs) (AID 651712); further: potency means the concentration at half of the fitted maximal effect
# Method in brief: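 Apoptotic response of TMD8 cells was judged from caspase 3/7 activation following a 16 hour compound incubation at 37 °C. Luminescent signal was converted to percent activity, with DMSO set as 0% and 9.2 uM final bortezomib as 100%.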
# [16] = Cell Proliferation Assay against the TMD8 Cell Line (Caspase readout at 8 hrs) (AID 651713); further: potency means the concentration at half of the fitted maximal effect
# Method in brief: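 TMD8 cells (500/well) in phenol red-free RPMI with 5% FBS were treated with compounds for 8 h at 37C, 5% CO2. Caspase-Glo 3/7 luminescence was read after 15 min at room temperature and normalised to DMSO (0%) and 9.2 uM bortezomib (100%).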
# [17] = Cytotoxicity counterscreen for NFkB agonists and antagonists (AID 624476);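 further: cells exposed to compound for 48 hours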
# [18] = qHTS Assay for Identification of Small Molecule Agonists for NFkB Signaling Pathway. (AID 624478)
# Method in brief: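 NFkB-bla ME-180 cells (beta-lactamase reporter under NFkB response element) were plated overnight, treated with compound plus TNF alpha at 10 pM final (its EC50) for 5 hrs at 37 C, then loaded with LiveBLAzer substrate for 2 hrs.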
# [19] = qHTS Assay for Identification of Small Molecule Antagonists for NFkB Signaling Pathway. (AID 624479; calls by dose curve;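 further: pathway stimulated with TNF alpha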)
# [20] = qHTS assay to identify small molecules that stimulate interleukin-8 (IL-8) secretion (AID 651758; active means well fitted activation curve with a large enough effect in the signal ratio; the % refers to the signal ratio)
# Method in brief: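 Secreted IL-8 measured by TR-FRET sandwich (cryptate and XL665 antibodies) from THP-1 cells exposed to compound overnight (16 hrs, 37 C).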
# Sequence of Glutaminase kidney isoform, mitochondrial (Homo sapiens) (O94925 whole entry, looked up, canonical isoform): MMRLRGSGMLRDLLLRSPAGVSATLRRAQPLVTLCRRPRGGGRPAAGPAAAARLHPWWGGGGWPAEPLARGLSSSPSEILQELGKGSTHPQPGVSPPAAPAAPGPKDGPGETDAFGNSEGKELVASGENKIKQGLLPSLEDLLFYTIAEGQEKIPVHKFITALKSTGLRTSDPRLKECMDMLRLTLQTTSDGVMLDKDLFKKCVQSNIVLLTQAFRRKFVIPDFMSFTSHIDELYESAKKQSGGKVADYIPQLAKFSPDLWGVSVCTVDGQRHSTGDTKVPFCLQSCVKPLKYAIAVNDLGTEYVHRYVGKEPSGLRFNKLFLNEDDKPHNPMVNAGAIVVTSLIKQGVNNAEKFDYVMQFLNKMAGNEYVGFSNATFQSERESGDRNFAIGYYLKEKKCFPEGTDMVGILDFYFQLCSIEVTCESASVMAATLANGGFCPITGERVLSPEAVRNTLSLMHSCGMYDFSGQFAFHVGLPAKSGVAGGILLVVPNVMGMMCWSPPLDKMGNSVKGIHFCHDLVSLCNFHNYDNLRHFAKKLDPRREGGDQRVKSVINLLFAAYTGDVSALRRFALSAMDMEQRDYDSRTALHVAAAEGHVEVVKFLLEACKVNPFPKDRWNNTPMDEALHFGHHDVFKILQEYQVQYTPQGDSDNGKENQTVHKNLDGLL
# Sequence of Tumor necrosis factor (Homo sapiens) (P01375 whole entry, looked up): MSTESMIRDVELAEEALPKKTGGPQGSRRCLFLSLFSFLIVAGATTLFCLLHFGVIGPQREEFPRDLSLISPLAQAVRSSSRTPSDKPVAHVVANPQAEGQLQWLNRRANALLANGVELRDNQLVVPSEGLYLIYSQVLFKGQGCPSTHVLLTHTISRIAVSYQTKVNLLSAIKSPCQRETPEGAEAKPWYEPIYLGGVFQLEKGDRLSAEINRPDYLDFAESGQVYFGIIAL
# Sequence of Glucagon-like peptide 1 receptor (Homo sapiens) (P43220 whole entry, looked up): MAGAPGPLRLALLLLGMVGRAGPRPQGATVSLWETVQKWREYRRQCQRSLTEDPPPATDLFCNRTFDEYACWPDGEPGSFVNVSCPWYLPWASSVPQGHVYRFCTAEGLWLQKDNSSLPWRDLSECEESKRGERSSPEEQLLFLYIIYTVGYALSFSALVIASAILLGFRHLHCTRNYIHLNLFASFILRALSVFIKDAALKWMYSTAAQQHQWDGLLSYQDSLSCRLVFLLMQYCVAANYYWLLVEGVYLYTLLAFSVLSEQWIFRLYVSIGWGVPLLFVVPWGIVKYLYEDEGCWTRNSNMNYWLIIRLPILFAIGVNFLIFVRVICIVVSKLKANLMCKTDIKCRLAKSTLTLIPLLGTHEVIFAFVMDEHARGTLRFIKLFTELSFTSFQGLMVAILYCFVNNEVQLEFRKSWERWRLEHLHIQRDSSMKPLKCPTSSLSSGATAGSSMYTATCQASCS
structure (smiles),measurement,setting,value
CN(C)CCOC(C)(c1ccccc1)c1ccccn1 (configuration not stated),Potency,[1],inactive
same,outcome,[2],inactive
same,outcome,[3],inactive
same,outcome,[4],inactive
same,outcome,[5],inactive
same,Potency,[6],inactive
same,activation,[7],2.16% (inactive)
same,activation,[8],-1.5% (inactive)
C[C@]12C[C@H](O)[C@H]3[C@@H](CCC4=CC(=O)CC[C@@]43C)[C@@H]1CC[C@@H]2C(=O)CO,Potency,[1],inactive
same,outcome,[2],inactive
same,outcome,[3],inactive
same,outcome,[4],inactive
same,outcome,[5],inactive
same,Potency,[6],inactive
same,activation,[7],-3.81% (inactive) and -1.82% (inactive)
same,activation,[9],-1.35% (inactive) and 0.404% (inactive)
same,outcome,[10],inactive
same,activation,[8],-0.656% (inactive) and -0.0877% (inactive)
CC(C)(C)c1onc(OCP(=O)(O)O)c1CC(N)C(=O)O (configuration not stated),Potency,[1],inactive
same,outcome,[2],inactive
same,outcome,[3],inactive
same,outcome,[4],inactive
CC1=C(CC(=O)O)c2cc(F)ccc2/C1=C\c1ccc(S(C)(=O)=O)cc1,Potency,[1],inactive
same,outcome,[2],inactive
same,outcome,[3],inactive
same,outcome,[4],inactive
COCCOC(=O)C1=C(C)NC(C)=C(C(=O)OC/C=C/c2ccccc2)C1c1cccc([N+](=O)[O-])c1 (configuration not stated),Potency,[1],inactive
same,outcome,[2],inactive
same,outcome,[3],inactive
same,outcome,[4],inactive
Cc1cccc(Nc2cc(Cl)nc(SCC(=O)O)n2)c1C,Potency,[6],inactive
same,activation,[7],4.88% (inactive)
same,activation,[9],3.82% (inactive)
same,activation,[8],-1.86% (inactive)
CN(C)CCCN1c2ccccc2CCc2ccccc21,Potency,[1],inactive
same,activation,[7],-6.39% (inactive)
same,activation,[8],-0.861% (inactive)
CCCCC(CC)COC(=O)c1ccccc1O (configuration not stated),activation,[7],0.46% (inactive)
same,activation,[9],-1.39% (inactive)
same,activation,[8],-0.423% (inactive)
Nc1ccc(S(=O)(=O)Nc2nccs2)cc1,Potency,[6],inactive
same,activation,[7],-5.45% (inactive)
same,activation,[9],0.351% (inactive)
same,outcome,[10],inactive
same,activation,[8],-0.168% (inactive)
CC(O)CN(CCN(CC(C)O)CC(C)O)CC(C)O (configuration not stated),activation,[7],-6.2% (inactive)
same,activation,[9],-0.0736% (inactive)
same,activation,[8],0.546% (inactive)
Cc1c(O)cccc1C(=O)N[C@@H](CSc1ccccc1)[C@H](O)CN1C[C@H]2CCCC[C@H]2C[C@H]1C(=O)NC(C)(C)C,Potency,[6],26.6 µM (active)
same,activation,[7],10.5% (inactive)
same,activation,[9],4.91% (inactive)
same,Potency,[11],42.2 µM (active)
same,Potency,[12],66.8 µM (active)
same,outcome,[10],inactive
same,activation,[8],-9.16% (inactive)
CC(C)NC[C@H](O)c1ccc(O)c(O)c1,Potency,[1],5.01 µM (active) and inactive
same,outcome,[2],inactive
same,outcome,[4],inactive
Oc1cn2c(n1)Nc1ccc(Cl)c(Cl)c1C2,viability (% of control),[13],87.9%
same,"viability, percent of control",[14],58.4%
same,Potency,[15],inactive
same,Potency,[16],inactive
OCCN1CCN(CCCN2c3ccccc3Sc3ccc(Cl)cc32)CC1,outcome,[2],inactive
same,outcome,[3],inactive
same,outcome,[4],inactive
COc1ccccc1O,Potency,[6],inactive
same,activation,[7],-3.15% (inactive) and 0.213% (inactive) and 1.06% (inactive)
same,activation,[9],-1.13% (inactive) and -0.291% (inactive) and -0.304% (inactive)
same,outcome,[10],inactive
same,activation,[8],0.592% (inactive) and -0.634% (inactive) and 2.1% (inactive)
CCCCOC(=O)c1ccc(O)cc1,Potency,[6],30.6 µM (active)
same,activation,[7],1.4% (inactive) and -3.01% (inactive)
same,Potency,[12],37.6 µM (active)
same,outcome,[10],inactive
same,activation,[8],6.66% (inactive) and 14.1% (inactive)
O=C1Nc2ccc(Cl)cc2[C@@](C#CC2CC2)(C(F)(F)F)O1,viability (% of control),[13],3.1% [at 92.2 µM]
same,"viability, percent of control",[14],2.9% [at 92.2 µM]
same,Potency,[16],17.1 µM (active)
Cc1cc2nc3c(=O)[nH]c(=O)nc-3n(C[C@H](O)[C@H](O)[C@H](O)CO)c2cc1C,activation,[7],-9.36% (inactive)
same,Potency,[11],5.96 µM (active)
same,Potency,[12],7.5 µM (active)
CC(=O)O[C@@]12CO[C@@H]1C[C@H](O)[C@@]1(C)C(=O)[C@H](O)C3=C(C)[C@@H](OC(=O)[C@H](O)[C@@H](NC(=O)OC(C)(C)C)c4ccccc4)C[C@@](O)([C@@H](OC(=O)c4ccccc4)[C@H]21)C3(C)C,outcome,[17],inactive
same,outcome,[18],inactive
same,outcome,[19],inactive
same,viability (% of control),[13],32.1%
same,"viability, percent of control",[14],69%
same,Potency,[15],37.2 µM (active)
same,Potency,[16],inactive
O=C1c2c(O)cccc2Cc2cccc(O)c21,Potency,[6],inactive
same,activation,[7],-1.03% (inactive)
same,outcome,[10],inactive
same,outcome,[20],inactive
same,activation,[8],-0.232% (inactive)
CCCc1c(OCCCCc2nn[nH]n2)ccc(C(C)=O)c1O,activation,[7],16.1% (inactive)
same,activation,[9],-0.919% (inactive)
COC(=O)C1=C(C)NC(C)=C(C(=O)OC)C1c1ccccc1[N+](=O)[O-],outcome,[3],inactive
same,outcome,[4],inactive
same,activation,[7],-2.95% (inactive)
same,Potency,[11],inactive
same,Potency,[12],inactive
same,outcome,[20],inactive
same,activation,[8],3.95% (inactive)
